Laboratory results taken from PubChem BioAssay AID1159580 (chemical genetic matrix, 2015).
Values joined by “and” are separate entries in the source; they are usually repeats but may differ in a detail not shown here. Identical values can stand only once. Out of some 5,500 compounds screened, about 2,000 (36%) were called active. Inconclusive results (about 18%) are left out. Rule as the data show it: active = normalized growth mostly below about 0.91 (no sharp cut-off); inconclusive = no clear call, values can overlap the other calls; inactive = mostly above about 0.92. This is one part of the list.

Assay: chemical genetic growth profiling, strain panel (AID 1159580);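 also: tested at 20 µM; growth read once vehicle control cultures reached saturation at 30 °C; 1 = growth at the plate median or of vehicle wells; lower values mean less growth of the strain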
Conditions: growth OD

Measured: normalized growth

Cc1ccccc1C(OCCN(C)C)c1ccccc1 (stereo not given)
inactive: S. cerevisiae deletion strains, locus YJR075W, strain HOC1, active compounds read low 0.986 and 0.988 | S. cerevisiae deletion strains, locus YKL009W, strain mrt4, active compounds read low 0.999 | S. cerevisiae deletion strains, locus YKL068W, active compounds read low 0.996 | S. cerevisiae deletion strains, locus YKL085W, strain MDH1 (second series), active compounds read low 1 | S. cerevisiae deletion strains, locus YKL085W, strain MDH1, active compounds read low 1 | S. cerevisiae deletion strains, locus YKL160W, strain elf1, active compounds read low 1.01 | S. cerevisiae deletion strains, locus YKL190W, strain CNB1, active compounds read low 0.996 | S. cerevisiae deletion strains, locus YKR001C, strain vps1, active compounds read low 1.03 | S. cerevisiae deletion strains, locus YKR026C, strain gcn3, active compounds read low 1.01 | S. cerevisiae deletion strains, locus YKR091W, strain srl3, active compounds read low 1.01 | S. cerevisiae deletion strains, locus YLL001W, strain dnm1, active compounds read low 1 | S. cerevisiae deletion strains, locus YLL026W, active compounds read low 1.01 | S. cerevisiae deletion strains, locus YLL041C, strain sdh2, active compounds read low 0.998 | S. cerevisiae deletion strains, locus YLR027C, strain aat2, active compounds read low 0.994 | S. cerevisiae deletion strains, locus YLR039C, strain RIC1, active compounds read low 1.14 | S. cerevisiae deletion strains, locus YLR058C, strain SHM2, active compounds read low 0.996 | S. cerevisiae deletion strains, locus YLR102C, strain apc9, active compounds read low 1 | S. cerevisiae deletion strains, locus YLR113W, strain HOG1, active compounds read low 0.956 | S. cerevisiae deletion strains, locus YLR221C, strain rsa3, active compounds read low 1.01 | S. cerevisiae deletion strains, locus YLR258W, strain gsy2, active compounds read low 1 | S. cerevisiae deletion strains, locus YLR262C, strain YPT6 (second series), active compounds read low 1.05 | S. cerevisiae deletion strains, locus YLR262C, strain YPT6, active compounds read low 1.13 | S. cerevisiae deletion strains, locus YLR268W, strain sec22, active compounds read low 1.05 | S. cerevisiae deletion strains, locus YLR320W, strain mms22, active compounds read low 1.02 | S. cerevisiae deletion strains, locus YLR330W, strain CHS5, active compounds read low 1.01 | S. cerevisiae deletion strains, locus YLR342W, strain FKS1 (second series), active compounds read low 1 | S. cerevisiae deletion strains, locus YLR342W, strain FKS1, active compounds read low 1.03 | S. cerevisiae deletion strains, locus YLR357W, strain rsc2, active compounds read low 1.01 | S. cerevisiae deletion strains, locus YLR370C, strain arc18, active compounds read low 1 | S. cerevisiae deletion strains, locus YLR371W, strain rom2, active compounds read low 1.01 | S. cerevisiae deletion strains, locus YLR384C, strain iki3, active compounds read low 1.01 | S. cerevisiae deletion strains, locus YLR418C, strain cdc73, active compounds read low 0.94 | S. cerevisiae deletion strains, locus YML016C, strain PPZ1, active compounds read low 1 | S. cerevisiae deletion strains, locus YML032C, strain rad52, active compounds read low 1.01 | S. cerevisiae deletion strains, locus YML120C, strain ndi1, active compounds read low 1.01 | S. cerevisiae deletion strains, locus YML124C, strain tub3, active compounds read low 1 | S. cerevisiae deletion strains, locus YMR058W, strain fet3, active compounds read low 0.977 | S. cerevisiae deletion strains, locus YMR078C, strain ctf18, active compounds read low 1.01 | S. cerevisiae deletion strains, locus YMR125W, strain sto1, active compounds read low 1.01 | S. cerevisiae deletion strains, locus YMR129W, active compounds read low 1.01 | S. cerevisiae deletion strains, locus YMR205C, strain PFK2, active compounds read low 1.02 | S. cerevisiae deletion strains, locus YMR223W, strain ubp8, active compounds read low 0.997 | S. cerevisiae deletion strains, locus YMR231W, strain pep5, active compounds read low 0.998 | S. cerevisiae deletion strains, locus YMR263W, strain SAP30, active compounds read low 0.985 | S. cerevisiae deletion strains, locus YMR307W, strain GAS1, active compounds read low 1.01 | S. cerevisiae deletion strains, locus YNL067W, strain RPL9B, active compounds read low 0.994 | S. cerevisiae deletion strains, locus YNL071W, strain lat1, active compounds read low 1 | S. cerevisiae deletion strains, locus YNL128W, strain TEP1, active compounds read low 1 | S. cerevisiae deletion strains, locus YNL153C, strain GIM3, active compounds read low 1.01 | S. cerevisiae deletion strains, locus YNL175C, strain NOP13, active compounds read low 1 | S. cerevisiae deletion strains, locus YNL183C, strain NPR1, active compounds read low 0.945 | S. cerevisiae deletion strains, locus YNL197C, strain WHI3, active compounds read low 1 | S. cerevisiae deletion strains, locus YNL209W, strain ssb2, active compounds read low 1 | S. cerevisiae deletion strains, locus YNL224C, strain SQS1, active compounds read low 0.994 | S. cerevisiae deletion strains, locus YNL233W, strain BNI4, active compounds read low 1.01 | S. cerevisiae deletion strains, locus YNL248C, strain rpa49, active compounds read low 1.01 | S. cerevisiae deletion strains, locus YNL250W, strain rad50, active compounds read low 0.989 | S. cerevisiae deletion strains, locus YNL271C, strain bni1, active compounds read low 1.01 | S. cerevisiae deletion strains, locus YNL298W, strain CLA4, active compounds read low 1.03 | S. cerevisiae deletion strains, locus YNL307C, strain MCK1, active compounds read low 1.02 | S. cerevisiae deletion strains, locus YNL322C, strain KRE1 (second series), active compounds read low 1.03 | S. cerevisiae deletion strains, locus YNL322C, strain KRE1, active compounds read low 0.997 and 0.999 | S. cerevisiae deletion strains, locus YNR049C, strain mso1, active compounds read low 1.02 | S. cerevisiae deletion strains, locus YNR052C, strain pop2, active compounds read low 1.01 | S. cerevisiae deletion strains, locus YOL006C, strain TOP1, active compounds read low 0.986 | S. cerevisiae deletion strains, locus YOL012C, strain htz1 0.949 | S. cerevisiae deletion strains, locus YOL147C, strain pex11, active compounds read low 1.01 | S. cerevisiae deletion strains, locus YOR001W, strain rrp6, active compounds read low 0.994 | S. cerevisiae deletion strains, locus YOR061W, strain CKA2, active compounds read low 1 | S. cerevisiae deletion strains, locus YOR069W, strain VPS5, active compounds read low 1 | S. cerevisiae deletion strains, locus YOR070C, strain gyp1, active compounds read low 0.996 | S. cerevisiae deletion strains, locus YOR080W, strain dia2, active compounds read low 0.996 | S. cerevisiae deletion strains, locus YOR083W, strain WHI5 (second series), active compounds read low 1 | S. cerevisiae deletion strains, locus YOR083W, strain WHI5, active compounds read low 1.02 | S. cerevisiae deletion strains, locus YOR106W, strain vam3, active compounds read low 1.03 | S. cerevisiae deletion strains, locus YOR136W, strain idh2, active compounds read low 0.988 | S. cerevisiae deletion strains, locus YOR144C, strain elg1, active compounds read low 1 | S. cerevisiae deletion strains, locus YOR184W, strain ser1, active compounds read low 1.03 | S. cerevisiae deletion strains, locus YOR231W, strain MKK1, active compounds read low 0.961 | S. cerevisiae deletion strains, locus YOR265W, strain rbl2, active compounds read low 0.994 | S. cerevisiae deletion strains, locus YOR270C, strain vph1, active compounds read low 0.972 | S. cerevisiae deletion strains, locus YOR290C, strain snf2, active compounds read low 1.03 | S. cerevisiae deletion strains, locus YOR316C, strain cot1, active compounds read low 1 | S. cerevisiae deletion strains, locus YPL051W, strain arl3, active compounds read low 0.994 | S. cerevisiae deletion strains, locus YPL078C, strain atp4, active compounds read low 1 | S. cerevisiae deletion strains, locus YPL106C, strain sse1, active compounds read low 1.02 | S. cerevisiae deletion strains, locus YPL240C, strain hsp82, active compounds read low 0.982 | S. cerevisiae deletion strains, locus YPL241C, strain CIN2, active compounds read low 1 and 0.994 | S. cerevisiae deletion strains, locus YPL256C, strain CLN2, active compounds read low 0.933 | S. cerevisiae deletion strains, locus YPR119W, strain clb2, active compounds read low 1 | S. cerevisiae deletion strains, locus YPR141C, strain kar3, active compounds read low 0.994 | S. cerevisiae deletion strains, locus YPR163C, strain tif3, active compounds read low 1.01 | S. cerevisiae deletion strains, locus YPR167C, strain met16, active compounds read low 1 | S. cerevisiae deletion strains, strain wtn01, active compounds read low 1.02 | S. cerevisiae strains, strain wild type, active compounds read low 0.989
